Screens: PubChem, National Center for Advancing Translational Sciences (NCATS)
In the library only some 2.8% were active in any assay of this set; here they are far more common.
LDHA inh = blocks human lactate dehydrogenase A; actives 0.15% (n = 480,000); activity change, % (values are at about 110 or 230 µM); P00338; purified LDHA, NADH/diaphorase-resazurin fluorescence; hits give low values; in the data active = activity change below about -30%; inconclusive = mostly about -25% to -30%
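Resorufin fluorescence (ex540/em590), read at 0 and 20 min after diaphorase/resazurin addition, reports the NADH left after a 5 min room-temperature reaction of 2 nM human LDH5 with 0.06 mM NADH and 0.2 mM pyruvate.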
RGS4 inh = human RGS4 inhibition; Transcreener GDP fluorescence polarization, RGS4-accelerated GTP hydrolysis; Potency, µM (series often up to 114 µM), hits mostly inhibitors; AID 504845; actives 0.039% (n = 390,000); active = well fitted inhibition curve with a large enough effect; inconclusive = small, poorly fitted or top-dose-only effect; inactive = no such curve, though single readings can be large or run the other way; note: nearly all actives have a fitted effect of over 75% in size
Target sequence (P49798 whole entry, looked up): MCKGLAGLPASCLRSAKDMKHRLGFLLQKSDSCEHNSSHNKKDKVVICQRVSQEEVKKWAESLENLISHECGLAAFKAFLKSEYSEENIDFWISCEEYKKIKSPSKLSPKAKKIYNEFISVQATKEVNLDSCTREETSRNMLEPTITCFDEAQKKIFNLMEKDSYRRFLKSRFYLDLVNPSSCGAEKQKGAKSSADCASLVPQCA
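MLSMR compounds (23 nl, pin-transferred) preincubated 10 min at room temperature with a 500nM (2x) first reagent, then RGS4 at 900nM (2x) plus Transcreener GDP mix added; fluorescence polarization (620/688 nm) read before and after 90 min at 30 °C.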
DRD3 agonist = D3 dopamine receptor (human) agonism. D3R DiscoveRx beta-arrestin cells, luminescence, 90 min. P35462. max activation, %. actives 0.58% (n = 410,000); in the data active = max activation above about 30%
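Agonist mode: compounds and dopamine controls were applied to plated cells for 90 min at 37 degrees C after an overnight attachment at 1500 cells/well. Luminescent read-out followed 30 - 60 minutes at room temperature with DiscoveRx detection reagent.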
DRD3 antagonist = antagonists of human D3 dopamine receptor; D3R cells, DiscoveRx beta-arrestin luminescence, antagonist mode; hits give low values; P35462; max response, negative = inhibition, %; actives 2.5% (n = 360,000); in the data active = max response below about -50%; inconclusive = no clear call, values can overlap the other calls
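Cells plated overnight at 1500 cells/well, then exposed to library compounds with dopamine controls for 90 minutes at 37 degrees C. DiscoveRx reagent added for 30–60 minutes at room temperature; luminescence read, quantitative HTS format.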
pAkt inh = Akt phosphorylation inhibition; Neuro2A IGF-stimulated pAkt S473 HTRF, 20 min; hits give low values; activity change, % for hits at 50 µM; actives 0.32% (n = 360,000); AID 651550; in the data active = activity change below about -80%; inconclusive = mostly about -51% to -80%
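Single-point screen (50 µM final compound) in Neuro2A cells stimulated 20 min with 6 nM IGF at 37 deg C. After lysis, Ser473-phosphorylated Akt read by HTRF (ex 330 nm, em 615/665 nm) as the 665/615 ratio.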
PI4K2A block = inhibitors of human PI4K2A; Q9BTU6; purified PI4K2A, ADP-Glo luminescence, 1 h; hits give low values; activity change, negative = inhibition, % at 76.9 µM; actives 0.13% (n = 420,000); AID 1346378; in the data active = activity change below about -50%; inconclusive = mostly about -30% to -49%
Target sequence (Q9BTU6 whole entry, looked up): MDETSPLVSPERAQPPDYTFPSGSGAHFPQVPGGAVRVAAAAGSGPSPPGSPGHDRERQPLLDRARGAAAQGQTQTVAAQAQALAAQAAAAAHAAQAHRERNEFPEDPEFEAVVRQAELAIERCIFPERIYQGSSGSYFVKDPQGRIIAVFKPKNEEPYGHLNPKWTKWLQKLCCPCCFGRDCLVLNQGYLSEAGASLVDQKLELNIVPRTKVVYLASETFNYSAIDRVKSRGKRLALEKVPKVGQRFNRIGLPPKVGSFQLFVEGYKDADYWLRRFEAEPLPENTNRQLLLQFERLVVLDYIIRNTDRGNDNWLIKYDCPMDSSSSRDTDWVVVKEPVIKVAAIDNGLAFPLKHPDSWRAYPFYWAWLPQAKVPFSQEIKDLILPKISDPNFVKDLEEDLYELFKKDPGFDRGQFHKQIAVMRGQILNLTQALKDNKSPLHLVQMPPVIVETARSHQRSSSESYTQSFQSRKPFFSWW
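ADP-Glo luminescence measured ADP generated by PI4K2A enzyme (4 ug/mL before mixing) with 1.2 mM PI substrate (pre-mix) and 300 microM ATP (pre-mix). Tris pH7.5 buffer with MgCl2, Triton X-100; 1 h reaction at ambient temperature.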
Numbers stand for hits; ! = a repeat was not active; [ ] = remark or other dose.

Results for O=C(COC(=O)c1cccs1)c1ccc(-c2ccccc2)cc1 ?
LDHA inh: inactive

What do the screens show for `CCOC(=O)C1CCCN(c2nc3ccccc3nc2C(C#N)C(=O)OCC)C1` (centres undefined)?
LDHA inh: inactive; RGS4 inh: inactive; DRD3 agonist: inactive; DRD3 antagonist: -53; pAkt inh: inactive; PI4K2A block: inactive

How did O=C(O)c1cccc(-n2cccc2/C=C2/NC(=O)N(c3cccc(Cl)c3)C2=O)c1 do in these assays?
LDHA inh: -30!; RGS4 inh: inactive; DRD3 agonist: inactive; DRD3 antagonist: inactive; pAkt inh: inactive; PI4K2A block: inactive

Results for COc1cc(C(=O)Nc2ccc3nc(N4CCN(C)CC4)cc(C)c3c2)cc(OC)c1OC ?
LDHA inh: inactive; RGS4 inh: inactive; DRD3 agonist: inactive; DRD3 antagonist: inactive; pAkt inh: inactive; PI4K2A block: inactive

How did O=C(NC(c1ccc(-c2ccccc2)cc1)c1cnccn1)C1CCN(Cc2ccc(Cl)c(Cl)c2)CC1 (centres undefined) do in these assays?
LDHA inh: inactive; DRD3 agonist: inactive; DRD3 antagonist: -57.4; pAkt inh: inactive; PI4K2A block: inactive

How did CCc1ccc(S(=O)(=O)Nc2ccc3nc(N4CCN(CCC#N)CC4)cc(C(=O)O)c3c2)cc1 do in these assays?
LDHA inh: inactive

Results for C(#Cc1ccccc1)CN1CCCCC1 ?
LDHA inh: inactive; RGS4 inh: inactive; DRD3 agonist: inactive; DRD3 antagonist: inconclusive; pAkt inh: inactive; PI4K2A block: inactive

What do the screens show for `O=C(c1cc(Br)c(Br)s1)N(Cc1ccccc1)C1CC1`?
LDHA inh: inactive

How did CC(NC(=O)Cn1ncc(Cl)c(Cl)c1=O)C12CC3CC(CC(C3)C1)C2 (centres undefined) do in these assays?
LDHA inh: inactive; RGS4 inh: inactive; DRD3 agonist: inactive; DRD3 antagonist: -77; pAkt inh: inactive; PI4K2A block: inactive

Results for Cc1ccn2c(CNCC3OCCc4ccccc43)c(C(=O)N3CCCCCC3)nc2c1 (centres undefined) ?
LDHA inh: inactive; RGS4 inh: inactive; DRD3 agonist: inactive; DRD3 antagonist: -81; pAkt inh: inactive; PI4K2A block: inactive

Results for Cc1ccccc1OC1(C)CCN(Cc2ccc3ccccc3c2)C1 (centres undefined) ?
LDHA inh: inactive; DRD3 agonist: inactive; DRD3 antagonist: inactive; pAkt inh: inactive; PI4K2A block: inactive

What do the screens show for `CCN(CC)CCCOC(=O)C(c1ccccc1)c1ccccc1`?
LDHA inh: inactive; RGS4 inh: inactive; DRD3 agonist: inactive; DRD3 antagonist: -85; pAkt inh: inactive; PI4K2A block: inactive

What do the screens show for `O=C(NCC12CC3CC(CC(C3)C1)C2)c1nc2ncccn2n1`?
LDHA inh: inactive; RGS4 inh: inactive; DRD3 agonist: inactive; DRD3 antagonist: inactive; pAkt inh: -119%; PI4K2A block: inactive

Results for CCNC(=S)NS(=O)(=O)c1ccccc1 ?
LDHA inh: inactive; RGS4 inh: inactive; DRD3 agonist: inactive; DRD3 antagonist: -58; pAkt inh: inactive; PI4K2A block: inactive

How did O=C(O)c1ccc2c(c1Nc1ccccc1)C(=O)c1ccccc1C2=O do in these assays?
LDHA inh: inactive; RGS4 inh: inactive; DRD3 agonist: inactive; DRD3 antagonist: -56.2; pAkt inh: inactive; PI4K2A block: inactive

How did CCCNC(=O)CN(C)Cc1ncc(-c2ccccc2)o1 do in these assays?
LDHA inh: inactive

Results for Cc1cccc(Cn2c(SCC(=O)Nc3ccccc3)nc3c2c(=O)n(C)c(=O)n3C)c1 ?
LDHA inh: inactive

What do the screens show for `c1ccc(SCCN2CCc3ccccc3C2)cc1`?
LDHA inh: inactive; RGS4 inh: inactive; DRD3 agonist: inactive; DRD3 antagonist: -91.0; pAkt inh: inactive; PI4K2A block: inactive

Results for CCOc1cc(CN2CCN(C(=O)c3ccco3)CC2)ccc1OC ?
LDHA inh: inactive; RGS4 inh: inactive; DRD3 agonist: 43.7; DRD3 antagonist: inconclusive; pAkt inh: inactive; PI4K2A block: inactive

Results for CC(C)Sc1nc2c(c(=O)n(C)c(=O)n2C)n1Cc1ccccc1 ?
LDHA inh: inactive

What do the screens show for `CCOc1nc(NCCc2ccc(OC)c(OC)c2)nc(NC(C)(C)CO)n1`?
LDHA inh: inactive; RGS4 inh: inactive; DRD3 agonist: inactive; DRD3 antagonist: -62; pAkt inh: inactive; PI4K2A block: inactive

Results for CSc1ccc(-c2nc3cnccn3c2Nc2ccc3c(c2)OCCO3)cc1 ?
LDHA inh: inactive

Results for O=C(c1ccc(S(=O)(=O)N2CCOCC2)cc1)N1CCN(c2cccc(Cl)c2)CC1 ?
LDHA inh: inactive; RGS4 inh: inactive; DRD3 agonist: inactive; DRD3 antagonist: -69; pAkt inh: inactive; PI4K2A block: inactive

Results for CCCCOC(=O)c1ccc(NC(=O)/C(C#N)=C/c2ccc(-c3ccccc3)o2)cc1 ?
LDHA inh: inactive; RGS4 inh: inactive; DRD3 agonist: inactive; PI4K2A block: inactive

What do the screens show for `CN1CCN(CCOCCOc2ccc(Br)cc2Cl)CC1`?
LDHA inh: -37.5; RGS4 inh: inactive; DRD3 agonist: inactive; DRD3 antagonist: -61.2; pAkt inh: inactive; PI4K2A block: inactive

What do the screens show for `Cc1ccc(-n2nc3c(c2NC(=O)c2cccs2)CSC3)cc1`?
LDHA inh: inactive; RGS4 inh: inactive; DRD3 agonist: inactive; DRD3 antagonist: inactive; pAkt inh: inactive; PI4K2A block: inactive

How did CCCOc1ccc(C(=O)OCC(=O)c2c(N)n(C)c(=O)n(C)c2=O)cc1OCC do in these assays?
LDHA inh: inactive; RGS4 inh: inactive; DRD3 agonist: inactive; DRD3 antagonist: inactive; pAkt inh: inactive; PI4K2A block: inactive

How did CC[C@]12c3[nH]c4ccc(Cl)cc4c3CCN1C(=O)[C@@H](CC(=O)NCCCn1ccnc1)C[C@@H]2C(=O)N1CCN(C(=O)c2ccco2)CC1 do in these assays?
LDHA inh: inactive; RGS4 inh: inactive; DRD3 agonist: 49.3; DRD3 antagonist: inactive; pAkt inh: inactive; PI4K2A block: inactive

Results for CCOC(=O)N1CCN(C(=O)CSc2nc3c([nH]c4ccccc43)c(=O)n2CC)CC1 ?
LDHA inh: inactive; RGS4 inh: inactive; DRD3 agonist: 45.9; DRD3 antagonist: inactive; pAkt inh: inactive; PI4K2A block: inactive
